HT1080NT lethal = kills 2HG-producing HT-1080-NT fibrosarcoma cells; HT-1080-NT fibrosarcoma viability, CellTiter-Glo ATP luminescence, 48 h; Potency, µM (highest dose often 46.1 µM), inactives show at the highest dose activity, negative = less viability, usual class: cytotoxic; 1.6% of 360,000 active; AID 686970;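 further: NT is the 2HG producing partner of a matched IDH1 knockdown line; potency means the concentration at half of the fitted maximal effect; 0% = DMSO-treated cells and -100% = media-only wells without cells; nearly all actives have a fitted effect of over 55% in size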
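Luminescent CellTiter-Glo readout after 48 hours of compound exposure at 37 degrees C defined viability of HT-1080-NT cells. Activity was normalized to DMSO wells and cell-free media wells; concentration-response curves were fitted and assigned curve classes.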
DT40 TDP1 no CPT = qHTS for Inhibitors of human tyrosyl-DNA phosphodiesterase 1 (TDP1): qHTS in cells in absence of CPT. Potency, µM (titrated, usually from 46.2 µM), inactives show at the top dose activity change, negative = growth inhibition, usual class: inhibitors. DT40 Tdp1-/- hTDP1 cells, no CPT, ATP luminescence, 48 h. 15% of 420,000 active; further: potency means the concentration at half of the fitted maximal effect; nearly all actives have a fitted effect of over 55% in size
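Chicken DT40 Tdp1-/- cells complemented with human TDP1, screened without camptothecin (DMSO vehicle only), 400 cells/well. Compounds pin-transferred, cells incubated at 37 °C for at least 48 hr. Growth read as ATP-dependent luminescence (CellTiter-Glo, 30 min at RT).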
HT1080 IDH1KD tx = HT-1080 IDH1 knockdown cell toxicity (counter line). HT-1080 IDH1 knockdown viability, ATP luminescence, 48 h. Potency, µM (doses to about 46.1 µM), without a hit: at the highest dose activity, negative = toxicity, most hits filed as cytotoxic. 2% of 360,000 active;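 further: potency means the concentration at half of the fitted maximal effect; 0% = DMSO wells and -100% = cell-free medium wells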
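HT-1080-IDH1KD cells (IDH1 knocked down), 750/well in RPMI with 5% FBS, treated with compound 48 h at 37 degrees C. Viability by CellTiter-Glo luminescence, normalised to DMSO and no-cell wells; concentration-response curves classed.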
DT40 TDP1 CPT = DT40-hTDP1 cell growth loss with CPT; chicken DT40 Tdp1-/-;hTDP1 cells + 20 nM CPT, ATP luminescence, 48 h; 12% of 420,000 active; Potency, µM (series often up to 46.2 µM), without a hit: at the top dose activity change, negative = growth inhibition, usual class: inhibitors; further: potency means the concentration at half of the fitted maximal effect; nearly all actives have a fitted effect of over 55% in size
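Cell growth measured by CellTiter-Glo luminescence after a minimum 48 h, 37 C compound exposure with 20 nM CPT in Tdp1-knockout DT40 cells stably expressing hTDP1, seeded 400/well; qHTS titration format.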
IL-1B inflam inh = blocks inflammasome-driven IL-1 beta release; THP-1 LPS/ATP IL-1B secretion, AlphaLISA, 16 h; hits give low values; activity change, % at 57.5 µM; 4.7% of 360,000 active; AID 743279; in the data active means activity change below about -50%; inconclusive means mostly about -30% to -49%
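Secreted IL-1B measured by AlphaLISA bead assay after 16 h compound exposure of THP-1 cells; compounds (final up to 57.5 uM) added 1 h before LPS (250 ng/mL) and ATP (1.25 mM) stimulation; lower signal means less secretion.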
The depositor's hits bear a star; ? = inconclusive; / = not tested or not shown; ! = a repeat was not active; [ ] = remark or other dose. This is a sample that favours compounds with a hit; in the whole collection about 19% have one here. Unless noted, the call rests on the fitted dose curve; in most records, active means well fitted curve in the direction sought with a large enough effect; inconclusive means small, poorly fitted or top-dose-only effect, or another doubt; inactive means no such curve, though single readings can be large; an effect the other way counts as inactive or inconclusive. Unless noted, on the % scale 0 is the no-effect control and ±100 the full control effect.

SMILES | HT1080NT lethal | DT40 TDP1 no CPT | HT1080 IDH1KD tx | DT40 TDP1 CPT | IL-1B inflam inh
O=C(O)c1cn[nH]c1-c1cccc([N+](=O)[O-])c1 | 13% | 10% | 15% | 0% | 27
COc1ccc(OC)c2sc(N(CCCN(C)C)C(=O)CCS(=O)(=O)c3ccccc3)nc12 | -1% | 0.65µM* | ? | 1.5µM* | -107*
Cc1cccc(N=N/C(=C\O)C(=O)c2ccc(Br)cc2)c1 | ? | ? | ? | 8.2µM* | -85*
CC(=O)c1c(C)[nH]c(C(=O)COc2ccc3ccc(=O)oc3c2)c1C | -2% | ? | -8% | ? | -10
O=C(Nc1cccc2ccccc12)c1ccc2sc([C@@H]3O[C@H](CO)[C@H](O)[C@H](O)[C@H]3O)nc2c1 | 10% | -2% | -9% | 1% | -29
COc1ccc2[nH]cc(CCNC(=O)c3cnn(-c4ccccc4Cl)c3C3CCN(C(=O)OC(C)(C)C)CC3)c2c1 | / | 10µM* | / | 13µM* | /
CC[n+]1c(/C=C(\C)SC)sc2ccccc21 | -2% | 8.2µM* | -8% | 9.2µM* | 26
Cc1ccc2nc3cc([N+](=O)[O-])cc([N+](=O)[O-])c3cc2c1 | 4% | 0.58µM* | -13% | 0.46µM* | -73*
COc1ccc(-c2nc3ccccc3s2)cc1NC(=O)c1ccccc1OC | / | 21µM* | / | 5.2µM* | /
O=[N+]([O-])c1cccc(-c2ccc(C(=S)N3CCN(c4ccccc4)CC3)o2)c1 | -3% | ? | -15% | ? | -10
C[C@H]1CN([C@@H](C)CO)C(=O)CCCn2cc(nn2)CO[C@@H]1CN(C)C(=O)Oc1ccccc1 | 22% | 18% | 7% | 6% | 5
C[C@@H]1CN(Cc2ccc3c(c2)CN(Cc2cn[nH]c2-c2ccccc2)CCO3)C[C@H](C)O1 | / | -21% | / | 4%[9.04 µM] | /
COc1ccc(/C=C/C(=O)N2CCc3c(cnc(C)c3CNS(=O)(=O)c3cccs3)C2)cc1 | / | ? | / | 0%[9.04 µM] | /
CCn1c(=O)c2sccc2n2c(CCCC(=O)Nc3ccc(Oc4ccccc4)cc3)nnc12 | / | 15µM* | / | ? | /
COc1ccc(-c2csc3ncnc(Cl)c23)cc1 | -21% | ? | -13% | ? | -29
C#CCOC(=O)CN1C(=O)c2cccc3cccc(c23)C1=O | -1% | 0% | -1% | -4% | -2
Cc1cccc(C)c1NC(=O)CN(C)C(=O)COc1cccc2c1OC(C)(C)C2 | 9% | -21% | -5% | -3% | -14
Cc1ccc(Cl)cc1NC(=O)C(Cc1ccccc1)N1C(=O)C2C3CCC(C3)C2C1=O (configuration not stated) | -11% | 15µM* | -5% | ? | -8
COc1ccc(CCn2c(=N)c(C(=O)NCCN3CCOCC3)cc3c(=O)n4cccc(C)c4nc32)cc1OC | -21% | ? | -19% | ? | ?
CCOc1ccc(NC(=O)c2cnc(N3CCCCC3)c3ccccc23)cc1 | / | 13µM* | / | 21µM* | /
Nc1ccnc2c1ncn2[C@@H]1O[C@H](CO)[C@@H](O)[C@H]1O | / | 4.6µM* | / | 12µM* | /
Cc1cc(=S)cc(C)n1CCO | 1% | 3% | -12% | 0% | 18
Nc1nc(N)c2[nH]c(-c3ccccc3)nc2n1 | 7% | 11% | 5% | 2% | 29
CC/C(=N\NC(=O)CCC(=O)NCc1ccccc1)c1ccc(O)cc1 | 1% | 4.1µM* | -14% | 2.9µM* | 12
COc1ccc(/C=N/NC(=O)c2cnccn2)c(OC)c1OC | 0% | -11% | 0% | 6% | -9
SMILES | HT1080NT lethal | DT40 TDP1 no CPT | HT1080 IDH1KD tx | DT40 TDP1 CPT | IL-1B inflam inh
O=C1CCC[C@@H]2Cc3nc4cc5c(cc4cc3[C@@H]3CCN1[C@H]23)OCO5 | 0% | 16µM* | -1% | 18µM* | -10
OC[C@@H]1CN(CCc2ccccc2)C[C@H](n2cnc3c(NCc4ccc(F)cc4)ncnc32)O1 | -26% | ? | 0% | ? | -4
CN1CCN(C2CCN(c3cccc(Cl)c3)CC2)CC1CCO (configuration not stated) | -3% | ? | -1% | -8% | 7
Cc1ccc(C(=O)N2CCN(c3ccc([N+](=O)[O-])c(N4CCOCC4)c3)CC2)cc1 | 8% | ? | 6% | 29µM* | 0
CCCS(=O)(=O)c1nc(S(=O)(=O)c2ccc(C)cc2)c(N2CCOCC2)s1 | 1% | ? | 10% | ? | -74*
O=C(CCCCCNc1nc(=S)[nH]c2ccccc12)NCCc1ccc(Cl)cc1 | -10% | ? | -4% | -7% | -1
O=C(NNC(=O)c1ccc(SCC2CCCO2)c([N+](=O)[O-])c1)c1ccc(F)cc1 (configuration not stated) | 8% | 20µM* | 6% | ? | -7
COc1ccc(OC)c(NC(=O)Cn2cc(C(=O)c3cccs3)c3ccccc32)c1 | / | 18µM* | / | ? | /
O=C(C1CCC(CNS(=O)(=O)c2cccs2)CC1)N1CCCCC1 (configuration not stated) | -2% | ? | 1% | -14% | 11
CCOC(=O)C1=C(CNCc2ccc(C)cc2)NC(=O)NC1c1ccc(OC)cc1 (configuration not stated) | ? | 21µM* | 9.2µM* | 21µM* | 15
Cc1oc(-c2nc3ccccc3n2C)cc1C(=O)c1ccccc1 | ? | 21µM* | ? | 16µM* | 2
CS(=O)(=O)c1nc(S(=O)(=O)c2ccc(Cl)cc2)c(NCCCN2CCOCC2)s1 | 16% | 21% | 2% | -3% | 0
O=C(Nc1ccccc1F)C1CCCN1S(=O)(=O)c1cccc2nsnc12 (configuration not stated) | 4% | 24% | 11% | 8% | 33
CC1=NN(S(=O)(=O)c2ccc(C)cc2)C(=O)c2ccccc2O1 | 0% | ? | 8% | ? | -3
CC1(C(=O)NS(=O)(=O)c2ccc3ccccc3c2)CCN1C(=O)Cc1ccc(Cl)cc1Cl (configuration not stated) | -10% | ? | -6% | -15% | 6
COC(=O)C1=C(C(=O)OC)[C@@H]2N(C)c3ccc(OC)cc3[C@@]23C[C@@H](C(=O)OC)N(C(=O)c2ccc(Br)cc2)C3=N1 | 23µM* | 26µM* | ? | ? | 9
O=C(NC1CC1)c1sc2cc(F)ccc2c1Cl | 17% | ? | -1% | -10% | 8
COc1ccccc1CNc1ncnc2sc(C(=O)N3CCN(C)CC3)c(C)c12 | / | -16% | / | -8%[9.04 µM] | /
COc1ccc(CCNc2nc(=O)[nH]nc2C)cc1OC | 0% | -1% | 2% | -7% | 5
CC(C)(C)OC(=O)NCc1ccc(CNC(=O)c2ncn(Cc3ccccc3)c2C(=O)NCc2ccc(CNC(=O)OC(C)(C)C)cc2)cc1 | 11% | -3% | 14% | -15% | 17
Cc1ccc(C2=CC(c3ccccc3)n3ncnc3N2)c(C)c1 (configuration not stated) | 9% | -25% | 9% | ? | 22
Clc1ccc(-c2ccc(-c3nn4c(-c5ccco5)nnc4s3)o2)cc1 | -3% | 10µM* | -8% | ? | -17
Cn1c(SCc2c(F)cccc2Cl)nc2ccccc2c1=O | 5% | -27% | 7% | -25% | 0

Compound activity from PubChem.
